Source: PubChem
Shown are actives, neighbours in structure and some others; about 3.6% of the full set was active somewhere.
Rango complex inh – prevents formation of the Rango-importin beta complex | Q14974 | Rango CFP/YFP FRET sensor + importin beta, 45 min | Potency, µM (series often up to 92.2 µM) | 0.031% of 340,000 active | AID 540263; calls by dose curve; also: nearly all actives have a fitted effect of over 15% in size
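Inhibition scored from the CFP 486 nm/YFP 530 nm FRET ratio 45 min after adding 0.125 microM importin beta to 50 nM Rango biosensor preincubated 5 min with compound (room temperature, PBS with DTT, Tween-20, BSA). No-importin wells as positive control.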
VDR inhibitor – vitamin D3 receptor (human) inhibition; VDR-SRC2-3 peptide fluorescence polarization, 2 h; Potency, µM, actives largely listed as inhibitors; 0.93% of 400,000 active; AID 504847
Target sequence (P11473 whole entry, looked up): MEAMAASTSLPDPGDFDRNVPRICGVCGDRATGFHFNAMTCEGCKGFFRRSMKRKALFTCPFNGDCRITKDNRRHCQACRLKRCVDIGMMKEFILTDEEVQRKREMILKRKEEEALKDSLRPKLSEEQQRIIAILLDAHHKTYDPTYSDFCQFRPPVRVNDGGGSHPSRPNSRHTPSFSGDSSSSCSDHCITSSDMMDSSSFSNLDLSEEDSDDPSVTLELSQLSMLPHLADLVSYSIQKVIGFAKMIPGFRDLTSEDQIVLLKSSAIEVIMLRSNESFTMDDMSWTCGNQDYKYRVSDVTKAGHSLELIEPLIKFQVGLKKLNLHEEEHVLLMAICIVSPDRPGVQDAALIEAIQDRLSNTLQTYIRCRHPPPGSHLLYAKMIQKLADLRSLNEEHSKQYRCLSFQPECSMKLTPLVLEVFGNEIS
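Signal is fluorescence polarization, reporting how far test compounds block the interaction of VDR with the SRC2-3 coregulator peptide after a 2 h room-temperature incubation.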
Rango release inh – inhibitors of RanGTP-induced Rango-importin beta complex dissociation; O95149+P62826; Biochemical FRET Rango-importin beta, RanGTP-induced dissociation; Potency, µM (top dose mostly 46.1 µM); 0.071% of 340,000 active; AID 540253; calls by dose curve; also: nearly all actives have a fitted effect of over 45% in size
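Recombinant Rango FRET biosensor (EYFP–snurportin 1 IBB–cerulean CFP10) at 0.1 uM premixed with 0.25 uM importin beta in PBS, 1 mM DTT, 0.02% Tween-20, 0.1% BSA. Compound added 5 min; RanGTP-RCC1 (0.6 uM Ran, 2 mM GTP, 0.2 uM RCC1) then triggers release, read at 45 min.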
PLK1 PBD block – inhibitors of human PLK1 polo-box domain binding; 2.8% of 360,000 active; Plk1 PBD binding of FITC phosphopeptide, fluorescence polarization; Potency, µM, actives largely listed as inhibitors; AID 720504; also: series mostly up to about 57 µM; nearly all actives have a fitted effect of over 65% in size
PI5P4Ka inh – PI5P4K alpha (human) kinase inhibition | P48426 | PI5P4Kalpha enzyme, ADP-Glo luminescence, 60 min; active compounds read low | max response, % | 1.2% of 330,000 active | AID 652105; active = max response of -50% or lower; inconclusive = between -30% and -50%; inactive = -30% or higher; also: value at the top dose of about 77 µM
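Enzyme plus substrate dispensed, test compounds pinned in, then ATP (5 microM final) added. After 60 min at RT, ADP-Glo reagent 1 for 45 min and reagent 2 for 30 min preceded luminescence imaging.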
KAT2A inh – GCN5L2 (KAT2A) acetyltransferase inhibition; Q92830; GCN5L2 HAT assay, ThioGlo1 CoA-SH fluorescence; Potency, µM (doses to about 58.9 µM), actives largely listed as inhibitors; 0.21% of 390,000 active
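Free CoA generated was detected with ThioGlo1 (50uM) fluorescence at Ex340nm/Em540nm, read immediately and after 20 min at room temperature. Enzyme, 20 nM in HEPES pH 7.5 buffer, saw compounds 15 min before adding 75uM H3(1-25) peptide and 70uM acetyl-CoA.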
A number is an active result. Unless noted, calls follow the shape of the dose curve; as a rule, active = well fitted curve in the direction sought with a large enough effect; inconclusive = small, poorly fitted or top-dose-only effect, or another doubt; inactive = no such curve, though single readings can be large; an effect the other way counts as inactive or inconclusive.

COc1cccc(OCCNCc2ccccc2)c1 was read as Rango complex inh inactive, VDR inhibitor inconclusive, Rango release inh inactive, PLK1 PBD block 17µM, PI5P4Ka inh inactive and KAT2A inh inactive.
For Cc1ccc(/C=N/NC(=O)c2nnn(-c3nonc3N)c2CSc2ccccc2)o1 the results were Rango complex inh inactive, VDR inhibitor inactive, Rango release inh inactive, PLK1 PBD block inactive, PI5P4Ka inh inactive and KAT2A inh inactive.
`Nc1cccc(-c2nnc3n2CCCCC3)c1` gave Rango complex inh inactive, VDR inhibitor inactive, Rango release inh inactive, PLK1 PBD block 16.8µM, PI5P4Ka inh inactive and KAT2A inh inactive.
`Oc1cccc(C(=S)N2CCCCC2)c1` gave Rango complex inh inconclusive, VDR inhibitor inconclusive, Rango release inh inactive, PLK1 PBD block 11µM, PI5P4Ka inh inactive and KAT2A inh inactive.
Screening Cc1ccc(Cl)cc1NC(=O)C1CCN(S(=O)(=O)c2cccc3nonc23)CC1 returned VDR inhibitor inactive and KAT2A inh inactive.
For CCc1ccccc1NC(=O)Nc1nnc(N(C)Cc2ccccc2)s1 the results were VDR inhibitor inactive and KAT2A inh inactive.
`COc1ccc(NC(=S)NCC(c2cccnc2)N2CCOCC2)cc1` (stereo not drawn) gave Rango complex inh inactive, VDR inhibitor inactive, Rango release inh inactive, PLK1 PBD block inactive, PI5P4Ka inh inactive and KAT2A inh inactive.
For N#CC1C(=O)c2ccccc2C1c1ccccc1 (stereo not drawn) the results were Rango complex inh inactive, VDR inhibitor 45µM, Rango release inh inactive, PLK1 PBD block 30µM and PI5P4Ka inh inactive.
CSc1ccc(CNC(=O)CCn2ccc3cc(S(=O)(=O)N4CCCC4)ccc32)cc1 was read as Rango complex inh inactive, VDR inhibitor inactive, Rango release inh inactive, PLK1 PBD block 26.7µM, PI5P4Ka inh inactive and KAT2A inh inactive.
`COc1ccc(OC)c(CNS(=O)(=O)c2cc(-c3onc(C)c3C)ccc2C)c1` gave VDR inhibitor inactive and KAT2A inh inactive.
For Cc1cccc(CSCCNC(=O)CN(c2ccccc2)S(=O)(=O)N(C)C)c1 the results were VDR inhibitor inactive and KAT2A inh inactive.
Screening Cc1nn(-c2ccccc2)c(Cl)c1/C=N/Nc1ccc(Cl)c(C(=O)O)c1 returned Rango complex inh inactive, VDR inhibitor inactive, Rango release inh inactive, PLK1 PBD block inconclusive, PI5P4Ka inh inactive and KAT2A inh inactive.
For COc1ccc(-c2nn(C)c3sc(C(=O)Nc4cccc(F)c4)cc23)cc1OC the results were VDR inhibitor inactive and KAT2A inh inactive.
CCc1ccc[n+](-c2[nH]c(=O)sc2/C=N/NC([S-])=Nc2ccccc2)c1 was read as Rango complex inh inconclusive, VDR inhibitor inconclusive, Rango release inh inactive, PLK1 PBD block 21.2µM, PI5P4Ka inh inconclusive and KAT2A inh inactive.
For c1ccc(-c2nnc(NC3=NCCC3)o2)cc1 the results were Rango complex inh inactive, VDR inhibitor inactive, Rango release inh inconclusive, PLK1 PBD block 24µM, PI5P4Ka inh inactive and KAT2A inh inactive.
O=C(NCc1cccc(Cl)c1)C1CCCN(c2ncnc3onc(-c4ccc(F)cc4)c23)C1 (stereo not drawn) was read as VDR inhibitor inactive and KAT2A inh inactive.
CC(/C=C1\SC(=S)N(CC(=O)O)C1=O)=C\c1ccccc1 was read as Rango complex inh inactive, VDR inhibitor 45µM, Rango release inh inactive, PLK1 PBD block inconclusive, PI5P4Ka inh inactive and KAT2A inh inconclusive.
`Cc1ccc(SCc2c(C(=O)N/N=C/c3ccc(C)o3)nnn2-c2nonc2N)cc1` gave PLK1 PBD block inactive and PI5P4Ka inh -55.
`CCCn1c(SCC(=O)NC(=O)NC(C)(C)C)n[nH]c1=O` gave Rango complex inh inactive, VDR inhibitor inactive, Rango release inh inactive, PLK1 PBD block 27µM, PI5P4Ka inh inactive and KAT2A inh inactive.
For CNC(=O)C(=O)Nc1nc(C23CC4CC(CC(C4)C2)C3)cs1 the results were Rango complex inh inactive, VDR inhibitor inactive, Rango release inh inactive, PLK1 PBD block 30µM, PI5P4Ka inh inactive and KAT2A inh inactive.
O=C(NCC(c1ccco1)S(=O)(=O)c1ccc(Cl)cc1)c1ccccc1F (stereo not drawn) was read as VDR inhibitor inactive and KAT2A inh inactive.
For O=[N+]([O-])c1ccc(O)c(C2=NNC(c3ccccc3F)C2)c1 (stereo not drawn) the results were Rango complex inh inactive, VDR inhibitor 79.4µM, Rango release inh inactive, PLK1 PBD block inconclusive, PI5P4Ka inh inactive and KAT2A inh inactive.
Screening Cn1c(COc2cccc3cccnc23)nnc1SCC(=O)O returned Rango complex inh inactive, VDR inhibitor inactive, Rango release inh inactive, PLK1 PBD block 27µM, PI5P4Ka inh inactive and KAT2A inh inactive.
Screening O=C(N/N=C\c1c[nH]c2ccccc12)c1ccc(O)cc1 returned Rango complex inh inactive, VDR inhibitor inactive, Rango release inh inactive, PLK1 PBD block inactive, PI5P4Ka inh -73 and KAT2A inh inactive.
Screening COc1ccc(CCn2c(C)ccc2C)cc1OC returned KAT2A inh inactive.
`O=C(CCc1ccc(O)cc1)c1c(O)cc(O)cc1O` gave Rango complex inh inactive, VDR inhibitor inactive, Rango release inh inactive, PLK1 PBD block inactive, PI5P4Ka inh -69 and KAT2A inh inactive.
`Cc1ccc(C)n1-c1sc2c(c1C#N)CCCC2` gave Rango complex inh inactive, VDR inhibitor inactive, Rango release inh inactive, PLK1 PBD block inactive, PI5P4Ka inh inactive and KAT2A inh inactive.
For COc1ccc(C(=O)OC2=C(C(=O)c3ccccc3)N(C)S(=O)(=O)c3ccccc32)cc1OC the results were VDR inhibitor inactive and KAT2A inh inactive.
Screening Cc1cc(C)c(NC(=O)CSc2nc(C)cc(C)c2C#N)c(C)c1 returned VDR inhibitor inactive and KAT2A inh inactive.
